Experimental data reported in PubChem BioAssay AID488969 (Vanderbilt High Throughput Screening Facility, 2010).
Whole data set: some 110,000 compounds, median “z-score” near -0.1, cut for the highest 2% near 2. This excerpt belongs to a sample that is enriched for the highest values. Calls of active or inactive are those of the source.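 How the source made its calls: active means z-score in the third read window above 3 or below -3; inactive means the rest.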

Molecular target: Metabotropic glutamate receptor 8 (Rattus norvegicus) (UniProt P70579)
Test: rat mGluR8 modulators via GIRK flux, primary screen, cell-based, thallium flux, HTS (AID 488969)
Conditions: HEK293 rat mGluR8, GIRK (G protein-gated inwardly rectifying potassium channel) thallium flux, FluoZin2; at 10 µM; stronger effect = higher value; submaximal glutamate (EC20) added with thallium

Sequence of Metabotropic glutamate receptor 8 (Rattus norvegicus) (P70579 whole entry, looked up): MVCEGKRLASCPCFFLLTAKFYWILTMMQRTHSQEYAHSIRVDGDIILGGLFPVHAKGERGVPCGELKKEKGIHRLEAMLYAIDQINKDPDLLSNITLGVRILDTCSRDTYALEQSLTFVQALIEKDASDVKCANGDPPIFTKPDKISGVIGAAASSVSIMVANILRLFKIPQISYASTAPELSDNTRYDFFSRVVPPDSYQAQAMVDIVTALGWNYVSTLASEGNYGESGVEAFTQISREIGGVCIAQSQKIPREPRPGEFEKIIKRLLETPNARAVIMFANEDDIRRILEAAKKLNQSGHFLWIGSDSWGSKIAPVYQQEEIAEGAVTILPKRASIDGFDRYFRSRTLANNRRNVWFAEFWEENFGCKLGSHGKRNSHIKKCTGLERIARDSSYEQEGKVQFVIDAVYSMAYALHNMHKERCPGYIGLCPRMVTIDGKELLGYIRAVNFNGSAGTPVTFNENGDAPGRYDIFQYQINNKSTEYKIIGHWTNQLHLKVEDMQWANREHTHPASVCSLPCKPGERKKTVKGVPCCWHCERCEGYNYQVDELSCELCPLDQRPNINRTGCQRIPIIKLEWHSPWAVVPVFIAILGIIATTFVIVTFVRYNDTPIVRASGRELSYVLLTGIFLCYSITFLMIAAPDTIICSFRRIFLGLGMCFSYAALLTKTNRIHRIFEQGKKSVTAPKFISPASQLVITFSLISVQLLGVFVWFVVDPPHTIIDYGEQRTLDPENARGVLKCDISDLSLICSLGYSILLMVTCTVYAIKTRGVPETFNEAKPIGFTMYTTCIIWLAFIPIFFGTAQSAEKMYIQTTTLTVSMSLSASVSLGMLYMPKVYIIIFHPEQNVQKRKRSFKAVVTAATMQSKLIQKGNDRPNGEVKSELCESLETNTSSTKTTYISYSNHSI

| Structure (SMILES) | z-score |
| --- | --- |
| O=C1CC(=C2c3ccccc3-c3ccccc32)C(=O)N1CCN1CCN(c2cccc(Cl)c2)CC1 | -0.0614 |
| COc1ccccc1NC(=O)c1cc(S(=O)(=O)N2CCC3(CC2)OCCO3)ccc1F | -0.251 |
| C=C(C)C(C)(C#CCN1CCCC1)OC(C)=O (stereo unspecified) | -0.061 |
| CCOC(=O)c1cc(-c2ccc(C#N)cc2)nc2c1c(C)nn2CCC#N | -0.234 |
| Cn1c(N2CCC(C(N)=O)CC2)nc2c1c(=O)n(Cc1cccc(Br)c1)c(=O)n2C | -1.26 |
| O=c1c2cccnc2[nH]c(=S)n1Cc1ccccc1 | 3 (active) |
| COc1cccc(NC(=O)CSc2nc(N)cc(N)n2)c1 | 3.37 (active) |
| Nc1ncn(C23CC4CC(CC(C4)C2)C3)n1 | -0.106 |
| O=C(NC(=S)N1CCCc2ccccc21)c1ccccc1 | 4.54 (active) |
| O=C(O)c1cc(NCc2ccccc2C(F)(F)F)ccc1N1CCOCC1 | -0.168 |
| CCOC(=O)CSc1n[nH]c(NC(=O)c2cccc(C(F)(F)F)c2)n1 | -0.122 |
| N#Cc1cc(C(=O)c2ccccc2OCC(=O)Nc2ccccc2Cl)cn(C2CCCCC2)c1=O | -0.433 |
| O=C1/C(=C/c2cccnc2)Oc2cc(OS(=O)(=O)c3ccc(Cl)cc3)ccc21 | 0.0689 |
| COc1ccc(NS(=O)(=O)c2cc(S(C)(=O)=O)ccc2C)cc1 | -0.235 |
| CC(C)(C)N=C1NN=C(c2cc3ccccc3o2)CS1 | -0.336 |
| CCCN(CCC)CCCOC(=O)c1ccc(Cl)cc1Cl | 3.95 (active) |
| C/C(=N\NC(=O)c1nonc1N)c1cccs1 | 0.127 |
| Cn1c(=NCC(O)COc2ccccc2)sc2ccccc21 (stereo unspecified) | 2.27 |
| COC(=O)c1cc2sccc2n1CC(=O)N1CCCc2ccccc21 | 2.64 |
| CC1CCc2nn(CC(=O)NC3CCCC3)cc2C1 (stereo unspecified) | -0.653 |
| Cc1c(N=C2SCC(=O)N2/N=C/c2ccccc2)c(=O)n(-c2ccccc2)n1C | -0.023 |
| CC(=O)c1ccc(OCC(O)CN2C(C)(C)CC(O)CC2(C)C)cc1 (stereo unspecified) | -0.153 |
| COc1ccc(CNC(=O)CN(C(=O)c2ccc(CN3CCOCC3)o2)C2CCCC2)cc1 | -0.1 |
| Cc1ccc(-n2[nH]c(C)c(/C=N/c3ccccn3)c2=O)cc1 | 6.24 (active) |

| Structure (SMILES) | z-score |
| --- | --- |
| CC(=O)NS(=O)(=O)c1ccc(NC(=O)COc2ccc(C(=O)c3ccccc3)cc2)cc1 | 0.359 |
| C/C(=N\NC(=O)c1ccc(OC2CCCC2)cc1)c1ccc(C)s1 | 1.05 |
| COc1ccc(NC2=Nc3cccc4cccc2c34)cc1 | -0.54 |
| O=C(/C=C/c1ccc(OCc2ccccc2)c(OCc2ccccc2)c1)c1cccnc1 | 0.691 |
| CCOC(=O)N1CCC(N2C(=O)c3ccccc3C2Nc2ccccc2C)CC1 (stereo unspecified) | 2.74 |
| CCOC(=O)Nc1cccc(NC(=O)c2cc(OC)cc(OC)c2)c1 | -0.454 |
| CCN1CCCC1CNC(=O)CSCc1nc(-c2ccccc2C)oc1C (stereo unspecified) | 4.01 (active) |
| COc1ccc(NC(=S)NCc2ccco2)cc1 | -0.0213 |
| Cc1cccc(Oc2nc(-c3ccccc3)cc(C)c2S(C)(=O)=O)c1C | 0.102 |
| CCNC(=S)NNC(=O)c1ccc(OC(F)F)cc1 | -0.194 |
| CNC(=O)NC(=O)CSc1nc2ccccc2n1CCOC | -0.465 |
| Cc1[nH]n(-c2ccccc2)c(=O)c1/C=N/O | -0.187 |
| Cc1cc(C)cc(NS(=O)(=O)c2ccc3oc(=O)ccc3c2)c1 | 2.23 |
| CCN1CCN(C(c2ccc(OC)cc2)C(O)C(=O)c2c[nH]c3ccccc23)CC1 (stereo unspecified) | 0.0792 |
| CCCOc1c(OC)cc(Cl)cc1C1NC(=O)NC(C)=C1C(=O)NCc1ccccc1 (stereo unspecified) | -0.431 |
| CCOC(=O)Cc1csc(NC(=O)C2C3C=CC(C3)C2C(=O)O)n1 (stereo unspecified) | -0.0933 |
| O=C(CN1C(=O)C2CC=CCC2C1=O)Nc1nnc(SCc2ccc(Cl)cc2)s1 (stereo unspecified) | -0.31 |
| Cc1c(Cl)cccc1NC(=O)CNc1cccc(S(=O)(=O)N(C)C)c1 | -0.138 |
| O=C(NCC1CCCO1)C(c1cccs1)N(Cc1cccs1)C(=O)c1ccc(-c2ccccc2)[nH]1 (stereo unspecified) | -0.486 |
| CCN(CC)c1ccc2cc(C(N)=O)c(=O)oc2c1 | -0.0435 |
| CCNC(=S)NNC(=O)c1cccs1 | -0.146 |
| COCCNC(=O)c1cc2ncc(Br)cn2n1 | 0.00586 |
| O=C(NC1CCCC1)C1CCN(c2nccs2)CC1 | 0.382 |
| CCOC(=O)C1CCCN(C(=O)c2sc3nc(C)nc(N(CC)CC)c3c2C)C1 (stereo unspecified) | -0.328 |

| Structure (SMILES) | z-score |
| --- | --- |
| COc1cccc(C2=NOC(C(=O)Nc3ccccc3SC)C2)c1 (stereo unspecified) | -0.115 |
| COCCCNS(=O)(=O)c1ccc(OC)c(Cl)c1Cl | 0.284 |
| COc1cc(C(=S)N2CCCC2)cc(Cl)c1O | 2.62 |
| CCN(CC)S(=O)(=O)c1ccc(NC(=O)COC(=O)c2ccc(-n3nc(C)cc3C)cc2)cc1 | 0.0126 |
| Cc1ccc(C)c(NC(=S)NNC(=O)c2csc(C(C)C)c2)c1 | 12 (active) |
| C=CCn1c(=N)c(C(=O)OCC)cc2c(=O)n3cccc(C)c3nc21 | -0.017 |
| C=CCn1c(SCC(=O)c2cc(C)n(CCOC)c2C)nc2sc(C)c(C)c2c1=O | -0.255 |
| COCCn1c(=S)[nH]c2ncccc2c1=O | 0.35 |
| Cc1ccc(-c2noc(CCC(=O)NCC3CCN(Cc4cccc(C)c4)CC3)n2)cc1 | 2.64 |
| COc1cc(C)c(S(=O)(=O)N2CCOCC2)cc1C | 0.136 |
| O=C(NC1(C(F)(F)F)NC(=O)N(C2CCCC2)C1=O)C1CC1 (stereo unspecified) | -0.129 |
| Cc1ccc2[nH]c(=O)c(CN(CCO)C(=O)N(C)C)cc2c1 | -0.0536 |
| CSCSC1=C(C#N)C(c2ccc(Cl)cc2)C(C(C)=O)=C(C)N1 (stereo unspecified) | 3.87 (active) |
| CCOC(=O)N1CCN(C(=O)c2ccc3c(=O)n(CCC4=CCCCC4)c(=S)[nH]c3c2)CC1 | 0.221 |
| CSc1nc(Cc2ccc(Cl)cc2)nc2ccccc12 | 0.221 |
| COC(=O)C(CC(C)C)NC(=O)c1ccc(F)cc1 (stereo unspecified) | -0.19 |
| O=C(CCn1cccc1)Nc1cc(F)ccc1F | -0.224 |
| NC(=O)C1CCCN(S(=O)(=O)c2ccccc2)C1 (stereo unspecified) | -0.127 |
| COc1ccc(OC)c(NC(=O)C2CCN(Cc3cnn(-c4ccccc4)c3-n3cccc3)CC2)c1 | -0.109 |
| COc1ccccc1OCc1ccc(C(=O)Nc2ccccc2F)cc1 | -0.156 |
| Cc1ccc(-c2ccnc(=S)[nH]2)cc1 | 0.997 |
| CC(C)(C)NC(=O)C(c1ccncc1)N(C(=O)Cn1nnc(-c2cccs2)n1)C1CCCCC1 (stereo unspecified) | -0.081 |
| Cc1nn(CC(=O)OCC(=O)Nc2ccccc2[N+](=O)[O-])c(C)c1[N+](=O)[O-] | 0.113 |
